Assay outcomes deposited in PubChem by National Center for Advancing Translational Sciences (NCATS).
Rows were chosen to be rich in hits. Some 10% of all compounds tested hit in one or more screens of this group.
MCF10A rereplic: induces DNA re-replication in MCF 10a normal breast cells; Potency, µM (highest dose often 46.1 µM), for inactives: at the highest dose activity, positive = re-replication, actives largely listed as activators; MCF 10A DNA re-replication, Hoechst nuclear intensity, 48 h; AID 624296; 2.9% of 350,000 active; note: % of control where 0% means no effect; nearly all actives have a fitted effect of over 50% in size
VP16 counter: counter-screen for ROR gamma inhibitors: Gal4-VP16 reporter; Potency, µM (titrated, usually from 53.6 µM), without a hit: at the highest dose activity, negative = inhibition, most hits filed as inhibitors; 3.5% of 310,000 active; Drosophila S2 Gal4-VP16 UAS-luciferase, luminescence, 20 h;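 note: Gal4-VP16 expression switched on by copper sulfate through the metallothionein promoter; % is set by controls: 0 for no effect and ±100 for the full control effect; nearly all actives have a fitted effect of over 50% in size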
SW480 rereplic: inducers of DNA re-replication in SW480 colon cancer cells; SW480 DNA re-replication, Hoechst DNA content imaging, 48 h; Potency, µM (series often up to 46.1 µM), for the others: top-dose re-replication activation, actives largely listed as activators; 1.8% of 340,000 active; note: % of control where 0% means no effect; nearly all actives have a fitted effect of over 55% in size
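Image-based read-out: total Hoechst fluorescence of nuclei (405 nm excitation, 500-530 nm emission), with hits raising the fraction of high-intensity nuclei. SW480 colon cells incubated 48 hr with compounds at 37 C.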
ELG1 repair inh: ELG1-dependent DNA repair inhibition. HEK293T ELG1-luciferase reporter, luminescence, 16 h; DNA damage induced by 5-fluorouridine. AID 504467. Potency, µM (titrated, usually from 46.1 µM), for the others: at the top dose activity change, negative = inhibition, most hits filed as inhibitors. 2.3% of 330,000 active; note: % is set by controls: 0 for no effect and ±100 for the full control effect; nearly all actives have a fitted effect of over 55% in size
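HEK293T cells expressing luciferase-tagged ELG1 (2,000/well) received 5-Fluorouridine plus compound or DMSO for 16 hr at 37 °C. Luciferase was read by ONE-Glo luminescence after 30 min at room temperature.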
RORg inh: blocks mouse ROR gamma transcriptional activity; P51450; Drosophila S2 Gal4-RORgamma UAS-luciferase reporter, 20 h; Potency, µM (titrated, usually from 53.6 µM), for inactives: top-dose activity change, negative = inhibition, most hits filed as inhibitors; 5.4% of 310,000 active; note: % is set by controls: 0 for no effect and ±100 for the full control effect; nearly all actives have a fitted effect of over 60% in size
Target sequence (P51450 whole entry, looked up, the tested form may be a part): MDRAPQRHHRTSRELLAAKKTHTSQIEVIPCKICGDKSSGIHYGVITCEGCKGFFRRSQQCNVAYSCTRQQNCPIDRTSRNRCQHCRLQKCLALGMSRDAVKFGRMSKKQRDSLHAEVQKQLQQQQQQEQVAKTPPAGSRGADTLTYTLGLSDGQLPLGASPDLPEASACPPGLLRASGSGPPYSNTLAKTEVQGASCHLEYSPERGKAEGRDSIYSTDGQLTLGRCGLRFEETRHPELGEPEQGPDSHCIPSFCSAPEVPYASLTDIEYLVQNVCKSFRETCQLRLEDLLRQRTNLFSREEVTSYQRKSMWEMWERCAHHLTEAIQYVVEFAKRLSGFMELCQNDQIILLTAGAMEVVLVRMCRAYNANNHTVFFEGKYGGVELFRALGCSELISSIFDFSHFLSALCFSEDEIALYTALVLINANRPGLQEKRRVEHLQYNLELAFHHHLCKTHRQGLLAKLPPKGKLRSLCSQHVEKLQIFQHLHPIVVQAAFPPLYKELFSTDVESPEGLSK
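Read-out: Photinus luciferase luminescence; inhibitors lower reporter signal. Insect Schneider cells with Gal4-ROR gamma fusion under metallothionein promoter, UAS reporter; 700 uM final copper sulfate induction, 20 hr, ambient temperature.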
Active calls of the source: *; [ ] = remark or other dose. Calls come from the whole dose curve; as a rule, active = well fitted curve in the direction sought with a large enough effect; inconclusive = small, poorly fitted or top-dose-only effect, or another doubt; inactive = no such curve, though single readings can be large; an effect the other way counts as inactive or inconclusive. Potency is the fitted concentration of half-maximal effect.

For CN(C)S(=O)(=O)N1CCCC(C(=O)c2ccc(-c3ccccc3)cc2)C1 (stereo unspecified) the results were MCF10A rereplic 0.6%, VP16 counter -13.1%, SW480 rereplic 10.2%, ELG1 repair inh -11.5% and RORg inh -2.1%.
`CCOC(=O)N1CCN(C(=O)CSc2cc(C)nc3c(-c4ccccc4OC)c(C)nn23)CC1` gave MCF10A rereplic -1.3%, VP16 counter 12.6µM*, SW480 rereplic 3.2%, ELG1 repair inh -14.7% and RORg inh 20µM*.
`CCCC(=O)Nc1ccc2c(c1)c1ccccc1n2CC` gave MCF10A rereplic 20.6µM*, VP16 counter 1.5%, SW480 rereplic inconclusive, ELG1 repair inh -25.8% and RORg inh 13.0%.
For CCOC(=O)c1cccc(NC(=O)CC2Oc3ccccc3NC2=O)c1 (stereo unspecified) the results were MCF10A rereplic -1.9%, VP16 counter -4.6%, SW480 rereplic inconclusive, ELG1 repair inh -12.2% and RORg inh 28.2%.
`Cn1ncc(Cl)c1C(=O)NC(=S)Nc1sc2c(c1C#N)CCCCC2` gave MCF10A rereplic 6.7%[9.22 µM], VP16 counter inconclusive, SW480 rereplic -5.8%, ELG1 repair inh inconclusive and RORg inh 11.2µM*.
COc1ccc(C(=O)COC(=O)c2cc(=O)[nH]c3ccccc23)c(OC)c1 was read as MCF10A rereplic 2.1%, SW480 rereplic -0.6% and ELG1 repair inh inconclusive.
For CCN(CC)c1ccc2c(c1)CCCN2 the results were VP16 counter inconclusive, ELG1 repair inh inconclusive and RORg inh 2.82µM*.
`O=C(Nc1ccccc1)/C(=C\c1ccc2c(c1)OCO2)NC(=O)c1ccco1` gave MCF10A rereplic 9.2µM*, VP16 counter -8.3%, SW480 rereplic inconclusive, ELG1 repair inh 24.1% and RORg inh 19.5%.
Screening CCOc1ccccc1-n1nnnc1SCC(=O)NC(=O)NCc1ccco1 returned MCF10A rereplic 2.0%, VP16 counter 8.0%, SW480 rereplic -2.2%, ELG1 repair inh 25.9µM* and RORg inh 12.0%[10 µM].
CCCNC(=O)c1cn(CC)c2cc(N3CCN(C(=O)c4ccco4)CC3)c(F)cc2c1=O was read as MCF10A rereplic -2.0%, VP16 counter 0.8%, SW480 rereplic -13.2%, ELG1 repair inh 13µM* and RORg inh 25.6%.
Screening Cc1ccc(-n2ncc(C(=O)Nc3cc(Cl)cc(Cl)c3)c2C2CCNCC2)cc1C returned MCF10A rereplic inconclusive, VP16 counter -14.5%, SW480 rereplic 4.61µM*, ELG1 repair inh inconclusive and RORg inh inconclusive.
Screening CCNc1nc2ccccc2[nH]1 returned MCF10A rereplic -8.2%, VP16 counter -10.3%, SW480 rereplic 2.0%, ELG1 repair inh 13.3% and RORg inh -4.8%.
Screening Cc1cc(C)nc(/N=C(\NC(=O)C(C)(C)C)Nc2ccccc2)n1 returned MCF10A rereplic 5.2%, VP16 counter -3.7%, SW480 rereplic -44.8%, ELG1 repair inh -5.5% and RORg inh -34.5%.
CC(=O)Cc1nsc(NC(=O)c2cn(-c3ccccc3)nc2-c2ccc(Br)cc2)n1 was read as MCF10A rereplic -2.3%, VP16 counter 14.1µM*, SW480 rereplic -15.9%, ELG1 repair inh 3.3% and RORg inh inconclusive.
Screening COc1ccc(C(=O)C2CCCN(C(=O)c3ccccc3C(C)=O)C2)cc1F (stereo unspecified) returned MCF10A rereplic 1.2%, VP16 counter -2.8%, SW480 rereplic 8.4%, ELG1 repair inh 0.0% and RORg inh 36.7%.
O=C(c1ccc2c(c1)OCO2)N(Cc1ccco1)C1(C(=O)NC2CCCCC2)CCCCC1 was read as MCF10A rereplic 11.8%, VP16 counter -3.7%, SW480 rereplic inconclusive, ELG1 repair inh inconclusive and RORg inh -0.2%.
Screening COCCN(C(=S)Nc1ccc(C)cc1C)C(C)c1ccco1 (stereo unspecified) returned MCF10A rereplic 7.7%, VP16 counter -96.2%, SW480 rereplic -1.8%, ELG1 repair inh 9.6% and RORg inh 14.1µM*.
`Cc1sc(NC(=O)c2ccco2)c(C(c2cccnc2)N2CCCC2)c1C` (stereo unspecified) gave MCF10A rereplic 20.6µM*, VP16 counter 4.9%, SW480 rereplic inconclusive, ELG1 repair inh 18.4% and RORg inh -14.2%.
`Cc1ccc(NC(=S)NCc2ccc3c(c2)OCO3)cc1` gave MCF10A rereplic 1.1%, VP16 counter 15.8µM*, SW480 rereplic -3.3%, ELG1 repair inh 11.1% and RORg inh 12.6µM*.
Screening C[C@@H]1CN([C@H](C)CO)C(=O)c2cc(NC(=O)Nc3ccc(C(F)(F)F)cc3)ccc2O[C@H]1CN(C)S(=O)(=O)c1ccc(Cl)cc1 returned MCF10A rereplic -19.9%, SW480 rereplic 4.9% and ELG1 repair inh inconclusive.
COc1ccc(/C=C(\C#N)C(=O)OCC(=O)NC2CC2)cc1 was read as MCF10A rereplic 0.2%, VP16 counter 0.7%, SW480 rereplic 8.1%, ELG1 repair inh -0.6% and RORg inh 18.4%.
Screening Cc1ccc(NC2=CC(=O)C(=O)c3ccccc32)c(C)c1 returned MCF10A rereplic -4.9%, SW480 rereplic 8.7% and ELG1 repair inh 20.6µM*.
For COc1ccc(CN(C)C(C)C(=O)Nc2ccc(S(=O)(=O)N3CCCC3)cc2)c(OC)c1OC (stereo unspecified) the results were VP16 counter -0.2%, ELG1 repair inh inconclusive and RORg inh 30.2%.
CCN1C(=S)N[C@@H](c2cccc(F)c2)C(C(=O)OC)=C1C was read as MCF10A rereplic 23.0%, VP16 counter 11.2µM*, SW480 rereplic -14.3%, ELG1 repair inh 9.0% and RORg inh 5.01µM*.
For COc1ccc(C2=C(SC)CC2=NC(C)(C)C)cc1 the results were MCF10A rereplic 19.4%, VP16 counter inconclusive, SW480 rereplic 0.1%, ELG1 repair inh inconclusive and RORg inh 20.9%.
For Clc1ccc(CSc2ccc(-c3ccccn3)nn2)cc1 the results were MCF10A rereplic 16.7%, VP16 counter inconclusive, SW480 rereplic inconclusive, ELG1 repair inh inconclusive and RORg inh -8.8%.
COc1ccc(-c2nnc(SCC(=O)Nc3cc(C)on3)o2)cc1 was read as MCF10A rereplic -3.5%, VP16 counter inconclusive, SW480 rereplic -1.6%, ELG1 repair inh inconclusive and RORg inh 11.2µM*.
Screening COC(=O)[C@@](C)(O)C1(C(=O)SC(C)(C)C)CC1 returned MCF10A rereplic -2.8% and SW480 rereplic -14.3%.
`COc1ccc(CN=C2NN=C(c3cccc(OC)c3)CS2)cc1` gave MCF10A rereplic inconclusive, VP16 counter -22.8%, SW480 rereplic inconclusive, ELG1 repair inh inconclusive and RORg inh 4.1%.
For C#CCOCCOCCOCCNc1nc(N2CCN(C(=O)[C@H](Cc3cc4ccccc4[nH]3)n3cc([C@@H](N)CC(C)C)nn3)CC2)nc(N2CCN(C(=O)[C@H](Cc3cc4ccccc4[nH]3)n3cc([C@@H](N)CC(C)C)nn3)CC2)n1 the results were MCF10A rereplic 11.9%, VP16 counter 15.8µM*, SW480 rereplic -15.0%, ELG1 repair inh 17.9% and RORg inh inconclusive.
Screening CCCCNc1c(-c2cccc(SC3CCCCC3)c2)nc2ccc(Cl)cn12 returned MCF10A rereplic 25.9µM*, SW480 rereplic -3.6% and ELG1 repair inh inconclusive.
